Test results reported in article PMC7862700, “An all-to-all approach to the identification of sequence-specific readers for epigenetic DNA modifications on cytosine”.

Experiments:
Experiment in all cases: DAPPL (digital affinity profiling via proximity ligation, sequencing); 10 mM Tris-HCl pH 7.5, 50 mM NaCl, 1 mM DTT, 4% glycerol, room temperature, 30 min; GST-TFs on glutathione beads, 16-mer random dsDNA library, 0.1% formaldehyde crosslink after washing; high values mean tight binding
[1] = target: T1, FEV (Homo sapiens, UniProt Q99581 1-238); conditions: protein: recombinant; tags: N-terminal GST; dsDNA, one strand shown
T1 sequence: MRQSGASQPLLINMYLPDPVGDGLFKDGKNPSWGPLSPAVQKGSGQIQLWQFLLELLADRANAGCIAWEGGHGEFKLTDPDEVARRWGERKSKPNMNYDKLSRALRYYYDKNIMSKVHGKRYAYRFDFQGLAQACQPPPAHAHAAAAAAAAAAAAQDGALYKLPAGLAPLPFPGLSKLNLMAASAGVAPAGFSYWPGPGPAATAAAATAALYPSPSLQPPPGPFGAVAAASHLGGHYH
How it was run: (§1)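 Pools of DNA-barcoded human transcription factors, expressed in yeast as GST fusions on glutathione beads and combined with a tag-only sample, were incubated with 200 nmole of a 16-mer random double-stranded DNA library. Incubation took 30 min at room temperature in Tris/NaCl/DTT/glycerol buffer and was followed by washing, 0.1% formaldehyde crosslinking, proximity ligation (BsaI/T4 ligase, 1 h, 37 °C), PCR amplification and sequencing on an Illumina NextSeq500. Binding signal is the ratio of a hexamer's read frequency for a factor to its frequency for the tag-only sample.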

[2] = target: ETV5 (Homo sapiens, UniProt P41161 1-510); conditions: protein: recombinant; tags: N-terminal GST; dsDNA, one strand shown
Chain of ETV5 (P41161 whole entry): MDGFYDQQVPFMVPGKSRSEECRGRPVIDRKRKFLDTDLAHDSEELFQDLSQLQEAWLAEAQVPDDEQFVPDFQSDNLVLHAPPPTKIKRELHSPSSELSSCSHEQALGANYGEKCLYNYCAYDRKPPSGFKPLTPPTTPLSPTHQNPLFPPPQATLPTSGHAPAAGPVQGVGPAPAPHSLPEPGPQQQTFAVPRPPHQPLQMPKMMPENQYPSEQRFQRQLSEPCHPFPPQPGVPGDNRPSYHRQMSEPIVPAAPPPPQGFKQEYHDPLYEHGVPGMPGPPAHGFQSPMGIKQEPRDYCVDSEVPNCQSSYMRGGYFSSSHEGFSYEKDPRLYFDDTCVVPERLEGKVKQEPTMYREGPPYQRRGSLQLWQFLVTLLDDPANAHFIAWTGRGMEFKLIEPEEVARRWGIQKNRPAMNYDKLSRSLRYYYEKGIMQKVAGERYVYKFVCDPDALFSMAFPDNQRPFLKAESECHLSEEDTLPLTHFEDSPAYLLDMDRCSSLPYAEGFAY
How it was run: as §1

[3] = target: HSF1 (Homo sapiens, UniProt Q00613 1-529); conditions: protein: recombinant; tags: N-terminal GST; chain copies: 3; dsDNA, one strand shown
Chain of HSF1 (Q00613 whole entry): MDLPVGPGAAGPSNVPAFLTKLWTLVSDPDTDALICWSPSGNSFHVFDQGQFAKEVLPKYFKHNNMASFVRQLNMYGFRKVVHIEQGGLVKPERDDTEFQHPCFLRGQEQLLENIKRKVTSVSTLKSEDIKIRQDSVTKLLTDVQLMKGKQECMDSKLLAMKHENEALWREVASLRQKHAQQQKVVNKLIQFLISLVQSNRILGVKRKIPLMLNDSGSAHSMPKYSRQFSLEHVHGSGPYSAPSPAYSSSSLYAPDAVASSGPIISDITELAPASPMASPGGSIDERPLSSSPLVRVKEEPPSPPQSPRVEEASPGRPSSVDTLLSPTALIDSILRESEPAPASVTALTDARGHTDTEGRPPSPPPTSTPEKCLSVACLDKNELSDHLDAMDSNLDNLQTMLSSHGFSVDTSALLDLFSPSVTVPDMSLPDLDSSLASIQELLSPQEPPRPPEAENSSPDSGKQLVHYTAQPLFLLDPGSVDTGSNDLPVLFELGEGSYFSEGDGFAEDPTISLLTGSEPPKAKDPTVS
How it was run: as §1

[4] = target: T2, SPIC (Homo sapiens, UniProt Q8N5J4 1-248); conditions: protein: recombinant; tags: N-terminal GST; dsDNA, one strand shown
T2 sequence: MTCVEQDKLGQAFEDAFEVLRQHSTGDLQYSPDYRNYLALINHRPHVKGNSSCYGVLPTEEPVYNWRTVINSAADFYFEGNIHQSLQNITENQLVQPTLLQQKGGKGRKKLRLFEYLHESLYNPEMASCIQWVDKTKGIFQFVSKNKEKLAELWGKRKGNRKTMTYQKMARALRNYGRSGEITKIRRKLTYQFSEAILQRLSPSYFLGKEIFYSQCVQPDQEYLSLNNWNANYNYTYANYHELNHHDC
How it was run: as §1

[5] = target: ELF4 (Homo sapiens, UniProt Q99607 1-663); conditions: protein: recombinant; tags: N-terminal GST; dsDNA, one strand shown
Chain of ELF4 (Q99607 whole entry): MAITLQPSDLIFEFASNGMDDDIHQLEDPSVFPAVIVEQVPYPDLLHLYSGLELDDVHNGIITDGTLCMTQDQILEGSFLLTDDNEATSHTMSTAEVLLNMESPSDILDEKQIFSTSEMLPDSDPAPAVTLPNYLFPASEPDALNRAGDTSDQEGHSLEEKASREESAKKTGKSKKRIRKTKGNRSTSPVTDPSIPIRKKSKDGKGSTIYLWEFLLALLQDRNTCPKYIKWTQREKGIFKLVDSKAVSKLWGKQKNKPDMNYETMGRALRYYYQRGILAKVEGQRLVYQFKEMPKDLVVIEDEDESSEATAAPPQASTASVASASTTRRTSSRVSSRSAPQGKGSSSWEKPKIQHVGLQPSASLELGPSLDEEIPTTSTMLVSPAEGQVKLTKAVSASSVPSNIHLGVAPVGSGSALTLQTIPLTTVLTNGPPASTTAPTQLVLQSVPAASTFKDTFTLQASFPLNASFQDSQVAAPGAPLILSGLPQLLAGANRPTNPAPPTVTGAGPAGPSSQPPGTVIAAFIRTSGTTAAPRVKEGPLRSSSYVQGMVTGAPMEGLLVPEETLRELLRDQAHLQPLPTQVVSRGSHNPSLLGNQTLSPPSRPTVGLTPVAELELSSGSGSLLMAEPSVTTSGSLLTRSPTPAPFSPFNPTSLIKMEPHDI
How it was run: as §1

[6] = target: T3, ELK4 (Homo sapiens, UniProt P28324-2 1-405); conditions: protein: recombinant; tags: N-terminal GST; dsDNA, one strand shown
T3 sequence: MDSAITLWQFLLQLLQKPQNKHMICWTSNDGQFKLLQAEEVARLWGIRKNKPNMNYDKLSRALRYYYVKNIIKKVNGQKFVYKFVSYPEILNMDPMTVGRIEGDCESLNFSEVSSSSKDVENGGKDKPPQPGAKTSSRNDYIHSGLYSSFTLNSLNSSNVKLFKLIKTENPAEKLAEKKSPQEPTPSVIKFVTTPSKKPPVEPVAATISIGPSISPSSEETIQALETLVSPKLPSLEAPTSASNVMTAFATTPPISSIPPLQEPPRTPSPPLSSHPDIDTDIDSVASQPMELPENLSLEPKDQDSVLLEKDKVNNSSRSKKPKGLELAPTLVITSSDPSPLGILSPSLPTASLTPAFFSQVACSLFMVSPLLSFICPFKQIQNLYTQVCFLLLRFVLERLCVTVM
How it was run: as §1

[7] = target: T4, ETV2 (Homo sapiens, UniProt O00321 1-342); conditions: protein: recombinant; tags: N-terminal GST; dsDNA, one strand shown
T4 sequence: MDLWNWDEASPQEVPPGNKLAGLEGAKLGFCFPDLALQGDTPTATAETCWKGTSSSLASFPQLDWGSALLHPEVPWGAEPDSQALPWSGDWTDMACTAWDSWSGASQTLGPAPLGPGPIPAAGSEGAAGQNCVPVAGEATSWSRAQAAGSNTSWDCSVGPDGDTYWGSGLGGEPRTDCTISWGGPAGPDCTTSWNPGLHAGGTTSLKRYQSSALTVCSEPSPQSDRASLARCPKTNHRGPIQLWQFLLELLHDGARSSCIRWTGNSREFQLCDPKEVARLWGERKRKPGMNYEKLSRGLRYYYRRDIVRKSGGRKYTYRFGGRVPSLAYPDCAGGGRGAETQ
How it was run: as §1

[8] = target: T5, ELF3 (Homo sapiens, UniProt P78545 1-371); conditions: protein: recombinant; tags: N-terminal GST; dsDNA, one strand shown
T5 sequence: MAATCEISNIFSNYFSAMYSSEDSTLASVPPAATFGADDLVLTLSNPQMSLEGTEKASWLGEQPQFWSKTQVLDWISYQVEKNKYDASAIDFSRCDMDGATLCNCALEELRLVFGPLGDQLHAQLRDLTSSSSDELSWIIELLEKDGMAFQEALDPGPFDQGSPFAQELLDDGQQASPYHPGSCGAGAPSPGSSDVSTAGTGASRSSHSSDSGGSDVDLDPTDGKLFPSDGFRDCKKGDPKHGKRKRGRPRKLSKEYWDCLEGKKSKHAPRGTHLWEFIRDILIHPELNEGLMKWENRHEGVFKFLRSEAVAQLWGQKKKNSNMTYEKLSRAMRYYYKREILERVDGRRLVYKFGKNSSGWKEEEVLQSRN
How it was run: as §1

[9] = target: CRX (Homo sapiens, UniProt O43186 1-299); conditions: protein: recombinant; tags: N-terminal GST; dsDNA, one strand shown
Chain of CRX (O43186 whole entry): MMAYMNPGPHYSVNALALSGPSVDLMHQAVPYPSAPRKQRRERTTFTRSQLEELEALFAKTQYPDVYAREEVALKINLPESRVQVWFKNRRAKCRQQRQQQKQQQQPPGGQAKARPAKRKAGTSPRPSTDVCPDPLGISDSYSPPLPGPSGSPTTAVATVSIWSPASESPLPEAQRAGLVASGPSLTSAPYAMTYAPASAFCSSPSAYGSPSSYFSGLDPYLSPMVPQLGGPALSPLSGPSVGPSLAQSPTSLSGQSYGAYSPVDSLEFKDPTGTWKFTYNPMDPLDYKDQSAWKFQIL
How it was run: as §1

[10] = target: ETV1 (Homo sapiens, UniProt P50549 1-477); conditions: protein: recombinant; tags: N-terminal GST; dsDNA, one strand shown
Chain of ETV1 (P50549 whole entry): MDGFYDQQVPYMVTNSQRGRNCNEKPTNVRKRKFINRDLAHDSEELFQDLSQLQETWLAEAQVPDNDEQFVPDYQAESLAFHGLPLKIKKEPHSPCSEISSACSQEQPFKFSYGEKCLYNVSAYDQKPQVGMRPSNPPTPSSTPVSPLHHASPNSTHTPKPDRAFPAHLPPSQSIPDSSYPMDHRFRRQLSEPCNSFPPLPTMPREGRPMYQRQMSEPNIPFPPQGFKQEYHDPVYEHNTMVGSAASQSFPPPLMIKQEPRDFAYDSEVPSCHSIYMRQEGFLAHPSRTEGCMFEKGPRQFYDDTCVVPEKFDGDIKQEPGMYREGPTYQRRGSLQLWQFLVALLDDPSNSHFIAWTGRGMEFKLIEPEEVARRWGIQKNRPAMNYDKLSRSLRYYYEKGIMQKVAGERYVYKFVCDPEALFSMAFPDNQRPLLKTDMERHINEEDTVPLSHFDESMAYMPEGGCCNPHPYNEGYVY
How it was run: as §1

Sequence | binding signal [1] | binding signal [2] | binding signal [3] | binding signal [4] | binding signal [5] | binding signal [6] | binding signal [7] | binding signal [8] | binding signal [9] | binding signal [10]
TCTTGT | 1.52 fold enrichment (6-mer frequency, TF over GST control) | 1.49 fold enrichment (6-mer frequency, TF over GST control) | 1.55 fold enrichment (6-mer frequency, TF over GST control) | 1.39 fold enrichment (6-mer frequency, TF over GST control) | 1.66 fold enrichment (6-mer frequency, TF over GST control) | 1.49 fold enrichment (6-mer frequency, TF over GST control) | 1.4 fold enrichment (6-mer frequency, TF over GST control) | 1.55 fold enrichment (6-mer frequency, TF over GST control) | 1.48 fold enrichment (6-mer frequency, TF over GST control) | 1.57 fold enrichment (6-mer frequency, TF over GST control)
CGTATA | 1.04 fold enrichment (6-mer frequency, TF over GST control) | 1.15 fold enrichment (6-mer frequency, TF over GST control) | 1.03 fold enrichment (6-mer frequency, TF over GST control) | 1.19 fold enrichment (6-mer frequency, TF over GST control) | 1.13 fold enrichment (6-mer frequency, TF over GST control) | 1.07 fold enrichment (6-mer frequency, TF over GST control) | 1.12 fold enrichment (6-mer frequency, TF over GST control) | 1.24 fold enrichment (6-mer frequency, TF over GST control) | 1.07 fold enrichment (6-mer frequency, TF over GST control) | 1.19 fold enrichment (6-mer frequency, TF over GST control)
CATACT | 1.27 fold enrichment (6-mer frequency, TF over GST control) | 1.2 fold enrichment (6-mer frequency, TF over GST control) | 1.2 fold enrichment (6-mer frequency, TF over GST control) | 1.23 fold enrichment (6-mer frequency, TF over GST control) | 1.35 fold enrichment (6-mer frequency, TF over GST control) | 1.34 fold enrichment (6-mer frequency, TF over GST control) | 1.47 fold enrichment (6-mer frequency, TF over GST control) | 1.34 fold enrichment (6-mer frequency, TF over GST control) | 1.24 fold enrichment (6-mer frequency, TF over GST control) | 1.33 fold enrichment (6-mer frequency, TF over GST control)
GATTCA | 1.08 fold enrichment (6-mer frequency, TF over GST control) | 1.08 fold enrichment (6-mer frequency, TF over GST control) | 1.13 fold enrichment (6-mer frequency, TF over GST control) | 1.14 fold enrichment (6-mer frequency, TF over GST control) | 1.15 fold enrichment (6-mer frequency, TF over GST control) | 1.24 fold enrichment (6-mer frequency, TF over GST control) | 1.08 fold enrichment (6-mer frequency, TF over GST control) | 1.26 fold enrichment (6-mer frequency, TF over GST control) | 1.13 fold enrichment (6-mer frequency, TF over GST control) | 1.15 fold enrichment (6-mer frequency, TF over GST control)
